Screens (PubChem BioAssay)
Pf Dd2 growth: inhibitors of Plasmodium falciparum Dd2 growth | P. falciparum Dd2 growth, SYBR Green, 72 h | Potency, µM (titrated, usually from 28.9 µM), for the others: at the highest dose activity, negative = inhibition, hits mostly inhibitors | 4.3% of 120,000 active; active means well fitted inhibition curve with a large enough effect;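 further: plate controls were DMSO vehicle for no effect and reference drug for full effect; nearly all actives have a fitted effect of over 65% in size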
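Infected erythrocytes (Dd2, 0.3% parasitemia, 2.5% hematocrit final) are added to compound in RPMI-1640/Albumax II medium, grown 72 h at 37C in low oxygen, then lysed with saponin/Triton-X containing SYBR Green and read by fluorescence.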
Numbers without * were called inactive; i = inactive; [ ] = dose if it differs, or a comment. The full list was thinned out, with hits kept by preference. Potency means the concentration at half of the fitted maximal effect.

SMILES | Pf Dd2 growth
Cc1cc(CN2CCC(N3CCOCC3=O)CC2)no1 | 15%[44.1 µM]
O=C(Cn1nc(-c2ccc(Cl)cc2)c2ccccc2c1=O)Nc1cccc(Br)c1 | -8%
OC[C@@H]1O[C@H](CNC2CCOCC2)[C@H](N2CCOCC2)[C@@H]1O | -9%[44.1 µM]
Cc1ccc(C2NC(=O)N(CC(=O)NC(C)CCc3ccccc3)C3=C2C(=O)OC3)cc1 (stereo unspecified) | i
CC(C)NC(=O)N1CCC(N2CC(OCC3CC3)C23CCCCC3)CC1 (stereo unspecified) | -18%
CC(C)n1c(CNC(=O)C[C@H]2NC(=O)c3ccccc3NC2=O)nc2ccccc21 | -8%
O=C(NCc1nnc2n1C(C(=O)N1CCN(c3ncccn3)CC1)CC2)Nc1cccnc1 (stereo unspecified) | 4%
CCc1ccccc1Nc1nn2c(=O)c3ccc(C(=O)NC(C)C)cc3nc2s1 | -20%
CN1C[C@H](NC2CCC2)CCC[C@@H](C(=O)NC2CC2)CC1=O | -11%[44.1 µM]
CN(C(=O)Nc1ccc(Cl)cc1)C1CCCc2ccccc21 (stereo unspecified) | -12%[44.1 µM]
O=C1Nc2ccccc2CC12CCN(Cc1ccc(OC(F)(F)F)cc1)C2 (stereo unspecified) | 11µM*
CN(C)c1ccc(-c2noc([C@@H]3CCCN3C3CCOCC3)n2)cn1 | i
CCCCN1CCN(C(=O)c2cc(Cl)c(C)c(Cl)c2)CC1=O | -7%
COCC1CN(C(C)=O)CC12CCN(S(=O)(=O)c1ccc(F)c(C)c1)CC2 (stereo unspecified) | 22%
CCOc1cc(C(=O)NC2CCN(c3cc(-c4ccccc4)[nH]n3)C2)cc(OCC)c1OCC (stereo unspecified) | 5µM*
COC[C@H]1CCCN1Cc1nc(C2(O)CCN(CCC(C)C)CC2)cs1 | -11%[44.1 µM]
O=C(O)COCC(=O)N[C@H]1CO[C@H]2[C@@H]1OC[C@@H]2n1nnnc1Oc1ccc(-n2cncn2)cc1 | 17%
COc1cc(OC)c(Nc2c3c(nc4nc(-c5cccs5)nn24)CCCC3)cc1Cl | 11µM*
Cc1ccc(CN2C(=O)COC[C@H]2C(=O)N2CCN(c3ccccc3F)CC2)cc1 | -27%
COc1cccc(NC(=O)N(Cc2cn(C)c3ccccc23)C2CCCCC2)c1 | 2.8µM*
Cn1nccc1C(=O)N1CCC(Oc2nccnc2N2CCOCC2)C1 (stereo unspecified) | 114%
O=C(Nc1cccn2nc(C3CCC3)nc12)c1cccc(C(F)(F)F)c1 | 4.5µM*
O[C@H]1[C@H](NCc2cccc(C(F)(F)F)c2)[C@@H](c2ccc(N3CCOCC3)nc2)C[C@H]1O | i
O=C1CCCCC(C(=O)NCCCN2CCc3ccccc3C2)N1 (stereo unspecified) | -13%
COC(=O)c1ccccc1NC(=O)c1cc(CN2CCCC2)on1 | i[5.79 µM]
SMILES | Pf Dd2 growth
CC(=O)N[C@@H]1C[C@H](Cc2ccccc2)O[C@H](c2c(C)nn(C(C)(C)C)c2C)C1 | -21%
O=C(Cn1nc2c(cc1=O)CCCC2)N1CCN(c2ccc(C(F)(F)F)cn2)CC1 | 6%
CN(C(=O)CSc1nc2ccc(NC(=O)c3cccc(F)c3)cc2s1)c1ccccc1 | -15%
Cc1cccc(C(=O)N2C(C(=O)NCC(C)C)COC23CCN(C(=O)c2ccc(F)cc2)CC3)c1 (stereo unspecified) | i
O=C(c1ccncc1)N1CCC(n2c(=O)[nH]c3ccccc32)CC1 | 9%[44.1 µM]
CCOCCCNC(=O)C1CCCN(c2ncnc3onc(C)c23)C1 (stereo unspecified) | 1%
CN1C(=O)C2(CCN(C(=O)CCC3CCCCC3)CC2)c2ccccc21 | 5µM*
O=C(CCn1cccn1)NC1CC(=O)N(Cc2cccc3ccccc23)C1 (stereo unspecified) | -4%
O=C(Nc1cccc(OC(F)(F)F)c1)C1(CCO)CCN(c2ncccn2)C1 (stereo unspecified) | -16%
Cc1ccc(N2CCN(S(=O)(=O)c3ccc(Cl)c4ccccc34)CC2)c(C)c1 | 17%
NC(=O)c1ccc(Nc2cnc3ccc(-c4ccccc4)nn23)cc1 | -11%[44.1 µM]
CC(C)(C)c1nc(C(=O)NCCc2ccc(Cl)cc2)n2ccncc12 | 2.2µM*
Cc1noc2c(NC3CCN(C)CC3)cc(-c3ccccc3)nc12 | i
CSc1ccc(-c2ccc3c(c2)C(=O)N2CCN(C(=O)CCC(=O)O)C[C@H]2C(=O)N3)cc1 | 42%
O=C(Cc1c[nH]c2ccccc12)N[C@@H]1[C@@H]2CCO[C@@H]2[C@@H]1C1CCCC1 | -18%
O=C(Cn1cc(S(=O)(=O)Cc2ccccc2Cl)c2ccccc21)NCc1ccccc1Cl | i
COC(=O)CNC(=O)C1CCN(S(=O)(=O)c2cccc3nsnc23)CC1 | 12%
O=C(c1ccccc1OC(F)(F)F)N1CCC2(CC1)CC(O)CCO2 (stereo unspecified) | 20%
CC(=O)NC[C@@H]1C=C(C)[C@H](Cc2nnc(-c3cncn3C)o2)C[C@H]1C(C)C | 0%[44.1 µM]
COc1ccc(Cn2c(C(=O)O)c(CNCc3ccc(OC)cc3OC)c3ccc(C)cc32)cc1 | 6.3µM*
